Compound activity (PubChem)
Most compounds without a hit are left out; they make up all but 5% or so of the library.
LmPK inhibitor: inhibitors of Leishmania mexicana pyruvate kinase | Q27686 | purified LmPK, Kinase-Glo ATP luminescence, 1 h | Potency, µM (highest dose often 57.5 µM), actives largely listed as inhibitors | hit rate 0.37% among 290,000 | AID 1721
Target sequence (Q27686 whole entry, looked up): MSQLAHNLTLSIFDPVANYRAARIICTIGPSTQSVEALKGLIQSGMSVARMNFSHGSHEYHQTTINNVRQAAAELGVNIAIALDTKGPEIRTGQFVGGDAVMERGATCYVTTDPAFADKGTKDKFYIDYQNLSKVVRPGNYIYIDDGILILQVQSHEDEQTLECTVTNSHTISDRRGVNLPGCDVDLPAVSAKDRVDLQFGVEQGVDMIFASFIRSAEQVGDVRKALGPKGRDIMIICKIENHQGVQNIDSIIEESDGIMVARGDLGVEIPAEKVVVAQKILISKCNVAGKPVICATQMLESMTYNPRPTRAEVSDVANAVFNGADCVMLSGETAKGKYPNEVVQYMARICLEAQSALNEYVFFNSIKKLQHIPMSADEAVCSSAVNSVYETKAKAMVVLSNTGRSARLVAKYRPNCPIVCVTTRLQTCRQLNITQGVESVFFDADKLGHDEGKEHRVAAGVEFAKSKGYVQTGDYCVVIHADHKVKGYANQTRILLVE
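Screened at intermediate enzyme activity to detect both inhibitors and activators: LmPK at 0.1 nM, with a 0.5 nM enzyme column as activation reference. PEP 0.5 mM, ADP 0.1 mM; ATP detected by luminescence after 1 h.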
Tb PYK inh: T. brucei pyruvate kinase inhibition | Q57TT1 | TbPYK enzyme, Kinase-Glo Plus ATP luminescence, 45 min | AID 624173 | hit rate 0.12% among 410,000 | Potency, µM (titrated, usually from 76.8 µM), actives largely listed as inhibitors; further: nearly all actives have a fitted effect of over 50% in size
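Activity of T. brucei pyruvate kinase was followed by Kinase-Glo Plus luminescence after the enzyme reacted 45 min at room temperature with 130 uM ADP (final) and substrate. Test compounds were added before ADP at multiple concentrations.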
VACV mCherry inh: vaccinia inhibition (mCherry reporter); Vaccinia virus mCherry reporter infection, fluorescence; Potency, µM (highest dose often 36.5 µM), most hits filed as inhibitors; hit rate 0.63% among 310,000; calls by dose curve; tested in A549 cells; further: nearly all actives have a fitted effect of over 35% in size
HCMV inh: human cytomegalovirus inhibition | activity change, negative = inhibition, % at 57.5 µM | hit rate 4.5% among 410,000 | HFF cells, HCMV-luciferase reporter, 72 h; hits give low values; in the data active means activity change below about -60%; inconclusive means no clear call, values can overlap the other calls; inactive means above about -39%
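Compounds were evaluated in HFFs infected with an HCMV luciferase reporter virus (MOI 1 PFU/cell). Luciferase in lysates collected 72 h post infection served as the replication measure.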
VACV Venus inh: inhibitors of vaccinia virus (Venus reporter); hit rate 0.46% among 330,000; Potency, µM (series often up to 36.5 µM), most hits filed as inhibitors; Vaccinia virus Venus reporter expression, fluorescence; calls by dose curve; tested in A549 cells; further: nearly all actives have a fitted effect of over 30% in size
Large screens that a line does not name were inactive; ! = not confirmed by another sample. Unless noted, the call rests on the fitted dose curve; in most records, active means well fitted curve in the direction sought with a large enough effect; inconclusive means small, poorly fitted or top-dose-only effect, or another doubt; inactive means no such curve, though single readings can be large; an effect the other way counts as inactive or inconclusive.

N#Cc1ccc(C(=O)OCCc2cc3ccccc3c(=O)o2)cc1	none (no result: LmPK inhibitor)
COc1ccc(N2CCN(c3cc(C)c4cccc(C)c4n3)CC2)cc1	HCMV inh -73.7
CCOC(=O)c1cnc(-n2nc(C)cc2C)nc1NC(C)c1ccccc1 (stereo unspecified)	HCMV inh -97
Cc1cc(C(=O)CSc2nncs2)c(C)n1-c1ccc2c(c1)OCO2	HCMV inh -69.1
O=C(CN1C(=O)c2ccccc2S1(=O)=O)c1ccc(Cl)cc1Cl	HCMV inh -91.5 (no result: LmPK inhibitor)
COc1ccc(CN2CCc3nnc(CNC(=O)c4cc(C)oc4C)n3CC2)c2ccccc12	none (no result: LmPK inhibitor, Tb PYK inh, HCMV inh)
CCN(CC)CCNC(=O)C1CCN(S(=O)(=O)c2c(C)noc2/C=C/c2ccccc2F)CC1	HCMV inh -78!
COC(=O)c1ccccc1NC(=O)C1CC=CCC1C(=O)O (stereo unspecified)	HCMV inh -60 (no result: VACV mCherry inh, VACV Venus inh)
COC(=O)C1CCN(CC(=O)Nc2ccc(C(=O)Nc3ccccc3OC)cc2)CC1	none (no result: LmPK inhibitor)
Cc1ccc(S(=O)(=O)Nc2cc(C(F)(F)F)ccc2N2CCOCC2)cc1C	none
CCC(=O)N1c2ccccc2CC1C(=O)NCCN1CCN(c2cccc(C)c2C)CC1 (stereo unspecified)	none (no result: LmPK inhibitor)
Cn1c(C(=O)NCc2ccccc2Cl)cc2sc(Cl)cc21	HCMV inh -62 (no result: LmPK inhibitor)
COc1ccc2ccccc2c1CN1CCCC(CO)C1 (stereo unspecified)	none (no result: VACV mCherry inh, VACV Venus inh)
O=C(CCc1nc(-c2ccccc2F)no1)NCCN1CCc2ccccc2C1	none (no result: VACV mCherry inh, HCMV inh)
O=c1cc(-c2ccccc2)cc(-c2ccccc2)n1O	VACV mCherry inh 14.1µM, VACV Venus inh inconclusive (no result: LmPK inhibitor)
CSc1ccc(CCNC(=O)c2ccc(-n3c(C)cc4c3CCCC4)cc2)cc1	VACV mCherry inh inconclusive, HCMV inh -98.1, VACV Venus inh inconclusive (no result: LmPK inhibitor)
COC(=O)c1c(C)oc2ccc(N(C(=O)Oc3ccccc3)S(=O)(=O)c3ccc(Cl)c([N+](=O)[O-])c3)cc12	none (no result: HCMV inh)
CN(C(=O)COc1ccc(C(C)(C)C)cc1)C1CCS(=O)(=O)C1 (stereo unspecified)	none
CCCN1C(C(=O)c2ccccc2)=C(OC(=O)c2ccc(F)cc2)c2ccccc2S1(=O)=O	VACV mCherry inh inconclusive, HCMV inh -89.6 (no result: LmPK inhibitor)
CN(C)S(=O)(=O)n1cc(/C=C(\NC(=O)c2ccccc2)C(=O)N2CCCC2)c2ccccc21	none (no result: VACV mCherry inh, VACV Venus inh)
O=C(CNC(=O)c1ccc(-c2ccccc2)cc1)OCc1c(Cl)cccc1Cl	none
CC1=C(C(=O)N2CCCCCC2)CC(CC(=O)NCCc2ccccn2)C(=O)N1CCCN1CCCC1=O (stereo unspecified)	HCMV inh -84 (no result: LmPK inhibitor, Tb PYK inh, VACV mCherry inh, VACV Venus inh)
CCCCc1c(-c2ccccc2OC)ncn1CCc1ccccc1	VACV Venus inh inconclusive (no result: LmPK inhibitor)
Cc1cccc(N2CCN(C(=O)CN3C(=O)COc4ccc(S(=O)(=O)N5CCOCC5)cc43)CC2)c1C	none (no result: LmPK inhibitor)
O=C(Nc1cc(Cl)ccc1N1CCOCC1)c1ccc(Br)o1	none (no result: HCMV inh)
CCCCc1c(-c2ccccc2OC)ncn1CCc1ccc(OC)cc1	HCMV inh -64 (no result: LmPK inhibitor)
CCc1c(-c2ccc(Cl)cc2)ncn1CCc1ccccc1OC	none (no result: LmPK inhibitor, Tb PYK inh, VACV mCherry inh, VACV Venus inh)
O=C(CSc1nc2nccnc2c(=O)n1CCc1c[nH]c2ccccc12)Nc1ccc(F)cc1	HCMV inh -63 (no result: LmPK inhibitor)
COc1ccc(Nc2c3c(nc4ccccc24)CCC3)c(OC)c1	VACV mCherry inh inconclusive, HCMV inh inconclusive, VACV Venus inh inconclusive
Cc1ccc2[nH]c(=O)c3cc(C(=O)N(C)c4ccccc4C)sc3c2c1	HCMV inh inconclusive (no result: VACV mCherry inh, VACV Venus inh)
O=c1[nH]c(Nc2nc3ccccc3o2)nc2c1CCCC2	VACV mCherry inh inconclusive, HCMV inh -98.6, VACV Venus inh inconclusive
Cc1ccc(Nc2nc(NCC3CC3)nc3ccsc23)c(C)c1	HCMV inh -82.1, VACV Venus inh inconclusive (no result: LmPK inhibitor)
O=C(Nc1ccc2oc(-c3ccncc3)nc2c1)c1cccs1	none
O=C(c1ccc(S(=O)(=O)NCc2ccco2)cc1)N1CCN(Cc2ccccc2)CC1	none
Cc1ccc(-c2[nH]ncc2C(=O)c2cccc(F)c2)c(O)c1	HCMV inh -75
CCOC(=O)C1=CCN(S(=O)(=O)c2ccc(F)cc2)C1c1ccc(Cl)c(Cl)c1 (stereo unspecified)	VACV mCherry inh 7.94µM, HCMV inh inconclusive, VACV Venus inh 12.6µM (no result: LmPK inhibitor, Tb PYK inh)
COc1ccc(NC(=O)CSc2ccccc2)cn1	HCMV inh -103
O=C(NC(=S)Nc1ccccc1N1CCOCC1)c1cccs1	HCMV inh -71.9
CC[n+]1cccc(Br)c1	none (no result: LmPK inhibitor, Tb PYK inh, HCMV inh)
CCCN(C(=O)c1ccc2c(SCC(=O)O)c3c(nc2c1)CCC3)c1cccc(C)c1	HCMV inh -60
C=CCn1c(CNC(=O)c2ccco2)nnc1SCC(=O)Nc1cccc(F)c1	none
Cc1ccc(CN(C)C(=O)c2ccccc2Sc2ccccc2C#N)cc1	none (no result: VACV mCherry inh, VACV Venus inh)
O=C(Cn1cc(C(F)(F)F)cc(Cl)c1=O)NCCc1ccccc1	none
O=C(Nc1ccc(-c2nc3cc(NC(=O)c4cccs4)ccc3o2)cc1)c1cccs1	HCMV inh -70.2 (no result: VACV mCherry inh, VACV Venus inh)
COc1ccc(C(=O)NCc2nnc(SCC(=O)NO)n2Cc2ccccc2)cc1	none
CCCc1c(-c2cccc(Cl)c2)ncn1Cc1ccccc1OC	none (no result: LmPK inhibitor)
Cc1ccc2c(=O)c(C(=O)c3ccccc3)cn(CC(=O)Nc3ccc(C)c(Cl)c3)c2n1	none (no result: LmPK inhibitor)
COc1ccc(C(O)c2nc(-c3cc4ccccc4o3)cs2)cc1 (stereo unspecified)	none (no result: LmPK inhibitor)
Cc1c(OCC(F)(F)F)ccnc1CS(=O)c1nc2ccccc2[nH]1 (stereo unspecified)	none
Cc1[nH]n(-c2ccccc2)c(=O)c1N=Nc1nccs1	HCMV inh -96 (no result: VACV mCherry inh, VACV Venus inh)
COc1cc(/C=N/n2c(C3CCCCC3)n[nH]c2=S)cc(Br)c1O	Tb PYK inh 7.9µM (no result: VACV mCherry inh, VACV Venus inh)
CC(C)(C)CC(C)(C)N=C1Nc2ccc(Cl)cc2N[C@]12C[C@H]1CCCC(=O)N3CC[C@@H](C2)[C@@H]13	VACV Venus inh inconclusive (no result: LmPK inhibitor, Tb PYK inh, HCMV inh)
COC(=O)C12OCC34C(CC5C(C)=C(O)C(=O)CC5(C)C3C(O)C1O)OC(=O)C(OC(=O)/C=C(\C)C(C)C)C24 (stereo unspecified)	VACV mCherry inh inconclusive, HCMV inh -98, VACV Venus inh 1.3µM (no result: LmPK inhibitor)
O=C(CCS(=O)(=O)c1cc2c(cc1Cl)NC(=O)CO2)NCCc1ccccc1	HCMV inh -104.2!
CCOc1ccc(CNC(=O)c2ccc3[nH]c(C)c(C)c3c2)cc1OC	HCMV inh active (no result: LmPK inhibitor)
COc1ccc(NC(=O)CCn2cnc3onc(-c4ccc(F)cc4)c3c2=O)cc1OC	VACV mCherry inh inconclusive, HCMV inh -71.8, VACV Venus inh inconclusive (no result: LmPK inhibitor)
COc1cc(/C=C2/SC(N)=NC2=O)ccc1Oc1ccc([N+](=O)[O-])cc1[N+](=O)[O-]	HCMV inh -70
Cc1ccc(S(=O)(=O)N2CCC(C(=O)NCC(C)(C)N3CCOCC3)CC2)c(C)c1	none (no result: LmPK inhibitor, VACV mCherry inh, VACV Venus inh)
O=C1C(Cl)=C(N2CCCCC2)C(=O)C(Cl)=C1c1cnc(N2CCCCC2)s1	LmPK inhibitor 20µM, Tb PYK inh inconclusive (no result: VACV mCherry inh, HCMV inh, VACV Venus inh)
